Screening results as filed in PubChem.
Rows were chosen to be rich in hits. Some 12% of all compounds tested hit in one or more screens of this group.
BAZ2B block: blocks human BAZ2B | Q9UIF8 | AlphaScreen BAZ2B-H3K14Ac peptide displacement | 360,000 tested, 4.4% active | Potency, µM (highest dose often 114 µM), for inactives: at the highest dose activity change, negative = inhibition, actives largely listed as inhibitors; further: on the % scale 0 is the no-effect control and ±100 the full control effect; nearly all actives have a fitted effect of over 60% in size
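BAZ2B (50 nM) with biotin-H3(5-23)K14Ac peptide (50 nM) in PBS pH 7.4, 0.01% Tween-20, preformed 30 min, then compound 30 min at room temperature; top concentration 110uM. AlphaScreen streptavidin donor/nickel chelate acceptor beads (10 ug/mL final), 20 min dark, signal read.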
HP1b binding inh: HP1-beta chromodomain-methylated histone interaction inhibition | Potency, µM (highest dose often 114 µM), for the others: at the highest dose activity change, negative = inhibition, usual class: inhibitors | AlphaScreen HP1-beta / biotin-H3K9me3 peptide binding | AID 540317 | P83916 | 390,000 tested, 0.56% active; further: nearly all actives have a fitted effect of over 70% in size
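Compound inhibition of the preformed complex between 50 nM HP1-beta and 50 nM biotinylated H3K9me3 peptide was read by AlphaScreen. Buffer was PBS pH 7.4 with 0.01% Tween-20. Incubations ran 30 min at room temperature, with 10 ug/mL donor/acceptor beads.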
JMJD2A Tudor: JMJD2A Tudor domain (human) inhibition; O75164; AlphaScreen JMJD2A-Tudor / H3K4me3 peptide binding; Potency, µM (titrated, usually from 114 µM), for the others: at the top dose activity change, negative = inhibition, most hits filed as inhibitors; 390,000 tested, 4.4% active; AID 504339; further: on the % scale 0 is the no-effect control and ±100 the full control effect; nearly all actives have a fitted effect of over 50% in size
Target sequence (O75164 whole entry, looked up, the tested form may be a part): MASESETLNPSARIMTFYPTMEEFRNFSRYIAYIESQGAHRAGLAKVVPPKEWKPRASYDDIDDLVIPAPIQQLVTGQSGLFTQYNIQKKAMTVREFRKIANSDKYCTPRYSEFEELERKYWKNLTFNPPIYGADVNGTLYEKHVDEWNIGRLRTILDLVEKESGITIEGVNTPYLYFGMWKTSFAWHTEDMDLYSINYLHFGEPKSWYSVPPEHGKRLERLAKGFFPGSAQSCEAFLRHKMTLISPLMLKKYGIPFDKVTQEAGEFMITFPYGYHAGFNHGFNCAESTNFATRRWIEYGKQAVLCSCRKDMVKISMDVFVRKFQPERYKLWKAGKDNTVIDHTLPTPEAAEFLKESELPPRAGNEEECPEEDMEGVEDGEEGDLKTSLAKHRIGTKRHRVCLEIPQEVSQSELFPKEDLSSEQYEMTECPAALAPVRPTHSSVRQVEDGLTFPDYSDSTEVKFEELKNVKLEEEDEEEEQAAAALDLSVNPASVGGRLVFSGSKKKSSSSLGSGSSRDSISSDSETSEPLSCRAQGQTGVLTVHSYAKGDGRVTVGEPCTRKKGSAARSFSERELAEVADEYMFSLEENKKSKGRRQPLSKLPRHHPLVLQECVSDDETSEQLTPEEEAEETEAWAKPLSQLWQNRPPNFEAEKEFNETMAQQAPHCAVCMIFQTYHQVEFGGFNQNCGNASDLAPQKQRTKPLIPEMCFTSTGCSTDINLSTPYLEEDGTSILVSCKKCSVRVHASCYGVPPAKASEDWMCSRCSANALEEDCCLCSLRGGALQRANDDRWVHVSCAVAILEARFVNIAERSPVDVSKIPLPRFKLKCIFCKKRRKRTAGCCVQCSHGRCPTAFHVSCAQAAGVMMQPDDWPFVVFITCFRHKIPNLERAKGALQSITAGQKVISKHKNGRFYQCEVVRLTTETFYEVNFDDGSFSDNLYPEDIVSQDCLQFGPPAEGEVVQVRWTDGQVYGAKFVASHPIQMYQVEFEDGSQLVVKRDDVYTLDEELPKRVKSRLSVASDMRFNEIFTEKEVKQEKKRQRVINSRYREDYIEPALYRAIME
G9a inh: blocks human histone lysine methyltransferase G9a | Q96KQ7 | G9a H3K9 monomethylation, AlphaScreen, 2 h | Potency, µM (highest dose often 102 µM), for the others: top-dose activity, negative = inhibition, most hits filed as inhibitors | 350,000 tested, 8.8% active | AID 504332; further: on the % scale 0 is the no-effect control and ±100 the full control effect; nearly all actives have a fitted effect of over 75% in size
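G9a (20 nM) preincubated 15 min RT with compounds, then 500 nM biotinylated H3K9 peptide and 20 uM SAM added; 2 h RT reaction. Monomethyl-H3K9 product detected by AlphaScreen with anti-H3K9me1 antibody, streptavidin donor and anti-rabbit IgG acceptor beads.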
L3MBTL1 block: blocks human L3MBTL1. Q9Y468. AlphaScreen L3MBTL1–H3K9me1 peptide binding. Potency, µM (doses to about 57.1 µM), for inactives: at the top dose activity, negative = inhibition, actives largely listed as inhibitors. 230,000 tested, 0.66% active. AID 485360; further: on the % scale 0 is the no-effect control and ±100 the full control effect; nearly all actives have a fitted effect of over 60% in size
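Read-out is AlphaScreen signal from streptavidin donor and nickel chelate acceptor beads (10 ug/mL final each) bridging L3MBTL1 (50 nM) and biotinylated K9-monomethylated H3(1-15) peptide (75 nM), after 30 min compound exposure at room temperature.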
Sfp PPTase inh: inhibitors of Bacillus subtilis Sfp phosphopantetheinyl transferase; Q9F4F7; Biochemical Sfp PPTase activity, qHTS; Potency, µM, for inactives: largest response in the series, negative = inhibition, most hits filed as inhibitors; 310,000 tested, 3.5% active;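 further: the enzyme is Sfp with the accession as filed and its product quenches rhodamine fluorescence; 0% = enzyme reaction without inhibitor and -100% = no enzyme wells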
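With Hepes-Na pH 7.6 buffer containing 10 mM MgCl2, Sfp (15 nM) modified BHQ-2-YbbR (12.5 uM) using rhodamine-CoA (5 uM). Two reads 30 minutes apart at 525/598 nm yielded each well's rate.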
* marks the source's active call; other numbers are inactive results; ? = inconclusive; . = not tested or not shown; ! = not confirmed by another sample; [ ] = remark or other dose. The call rests on the fitted dose curve; in most records, active means well fitted curve in the direction sought with a large enough effect; inconclusive means small, poorly fitted or top-dose-only effect, or another doubt; inactive means no such curve, though single readings can be large; an effect the other way counts as inactive or inconclusive. Potency means the concentration at half of the fitted maximal effect.

SMILES | BAZ2B block | HP1b binding inh | JMJD2A Tudor | G9a inh | L3MBTL1 block | Sfp PPTase inh
Cc1ccc(-c2nn(CC(=O)NCc3ccccc3)c3c2cnc2ccc(F)cc23)cc1C | -10% | 6% | -12% | 4%[59 µM] | . | .
Cn1c(CN(O)S(=O)(=O)c2ccc(Cl)cc2)nnc1C(F)(F)F | -6% | 32% | 0% | 10µM* | . | 19%
Cc1nnc2sc(SCC(=O)Nc3cccc(Cl)c3)nn2c1=O | 40µM* | 57% | ? | 6% | . | -3%
CNC(=O)C1CCC(Cn2c(=O)c3sccc3n(CC(=O)NCc3ccc(C)cc3)c2=O)CC1 (stereo not given) | 3% | 68% | 0% | 25%[59 µM] | . | .
S=C(NCCN1CCOCC1)N1CCN(c2cccc(Cl)c2)CC1 | 28µM* | -29% | 8.9µM* | 35µM* | . | ?
CCCn1c(C)nc2cc(Cl)c(N3CCN(c4nc(-c5ccc(C)cc5)cs4)CC3)cc21 | -4% | -4% | -31% | . | -3% | -8%
Cc1ccc(-c2nc(SCC(=O)c3c(N)n(C)c(=O)n(C)c3=O)n[nH]2)cc1 | 0% | 14% | -5% | 18%[12.7 µM] | -6% | 14%
CC(c1ccc(F)cc1)n1c(Cn2ncc3ccccc3c2=O)n[nH]c1=S (stereo not given) | 1% | 10% | 13µM* | 48% | 10% | 9%
COc1ccc(C2Nc3ccccc3C(=O)N2NS(=O)(=O)c2ccc(C)cc2)c(OC)c1 (stereo not given) | 10% | -4% | -13% | -2% | . | 17%
CC[n+]1ccc(/C=C/c2ccc(N(C)C)cc2)c2ccccc21 | 10µM* | 18µM* | 22µM* | . | 25µM* | ?
CCN(CC)c1ccc(N=Nc2ncn[nH]2)cc1 | . | 10% | ? | 1µM* | -10% | 8.9µM*
O=c1oc2cc(OCCO)ccc2c2c1CCCC2 | -7% | 21% | -9% | . | . | -2%
CCOC(=O)c1cnc(-n2nc(C)cc2C)nc1Nc1ccc(OC)cc1 | -9% | 12% | ? | ? | -12% | 19%
Cc1cc(N=NC(=O)c2ccccc2)ccc1O | ? | -23% | -35% | ? | -7% | 50µM*
COc1ccccc1CN1CN(S(=O)(=O)c2ccccc2)c2nc3ccccc3nc21 | -6% | -7% | -9%[11.4 µM] | 32µM* | -11% | 4%
COCCNC(=S)Nc1ccc(N2CCCCC2)cc1 | 50µM* | ? | ? | 8.9µM* | . | 13µM*
O=C(NC(=S)Nc1ccc(S(=O)(=O)Nc2nccs2)cc1)c1ccccc1F | ? | ? | ? | 10µM* | . | -11%
C/C=C/c1ccc(OCCCCN2CCN(CC)CC2)c(OC)c1 | 25µM* | ? | 20µM* | . | -2% | ?
COc1ccc(-c2ccc(C(C)=O)cc2)cc1[C@H]1[C@@H]2C=CCC[C@@]2(C)C(=O)N1Cc1ccccc1 | ? | 7% | -35% | -4%[12.7 µM] | . | ?
CC(C)OCCCn1c(SCc2ccccc2C#N)nc2c(sc3ccccc32)c1=O | -1% | 60% | 11% | -1%[59 µM] | . | .
C=C[C@@]1(C)CC[C@H](O)[C@H]2C(=O)CCC[C@@H]21 | . | . | . | . | . | 2%
C/C(=N\NC(=S)Nc1ccc(F)cc1)c1ccc2c(c1)OCCO2 | 35µM* | ? | 32µM* | ? | ? | 12%
COc1cccc(C(=O)NC(=S)Nc2ccc(N(C)C)cc2)c1 | 10µM* | ? | 25µM* | 10µM* | ? | ?
COc1ccc(-c2cccc(NS(=O)(=O)c3cc(C)ccc3OC)c2)nn1 | -6% | 4%[57 µM] | -18% | 0%[59 µM] | . | .
COC(=O)CSc1ccc2nnc(-c3ccc(F)cc3)n2n1 | -2% | 23% | 7% | 79µM* | -6% | 6%
SMILES | BAZ2B block | HP1b binding inh | JMJD2A Tudor | G9a inh | L3MBTL1 block | Sfp PPTase inh
S=C1NC2=C(CCCC2)C2(CCCCC2)N1 | -4% | 30% | -8% | 7.1µM* | -2% | 10%
CCOC(=O)c1ccc(CN(Cc2ccc(OC)cc2)S(=O)(=O)c2cccc(C(F)(F)F)c2)cc1 | -6% | 34% | 7% | 23%[59 µM] | . | .
CC(=O)Nc1ccc(-n2cc(-c3ccccc3)[nH]c2=S)cc1 | ? | ? | 0.89µM* | 1.4µM* | -6% | 40µM*
CCOC(=O)C1CCN(c2nc3c(S(=O)(=O)c4ccc(Br)cc4)nnn3c3ccsc23)CC1 | -8% | 31% | -10% | 2%[59 µM] | . | .
N#C/C(=N\Nc1ccc(Cl)cc1)C(N)=S | ? | -31% | ? | . | . | -13%
Cc1ccc(-c2nc(CN3CCCCC3)cc(CN3CCCCC3)c2O)cc1 | -37% | 17% | -22% | . | -8% | 40µM*
CCOc1ccc(-c2cn(-c3ccc(C)cc3)c(SCC(=O)Nc3ccc(C)cc3)n2)cc1 | ? | 11% | -23% | ? | . | .
Nc1[nH]n(-c2ccccc2)c(=O)c1N=Nc1ccc2ncsc2c1 | ? | -29% | -21%[11.4 µM] | . | ? | 50µM*
C/C=C/c1ccc(OCCCN2C(=O)NC(C)(C)C2=O)c(OC)c1 | -6% | 23% | -12% | 14% | -7% | 8%
CCOc1ccccc1Nc1sc(C(=O)c2ccc(Cl)cc2)c(N)c1S(=O)(=O)c1ccccc1 | -1% | 20% | -16% | 14%[59 µM] | . | .
O=C(Nc1ccnn1C1CCN(C(=O)c2cccc(Cl)c2)CC1)C1CCOC1 (stereo not given) | -6% | 25% | 3% | 40% | . | 13%
O=[N+]([O-])c1ccc(-c2cc(-c3ccc(Cl)cc3)n[nH]2)cc1 | -37% | 183% | ? | 25µM* | -1% | -20%
O=C(COc1ccc(Cl)cc1)OCCNC12CC3CC(CC(C3)C1)C2 | . | . | . | 6%[12.7 µM] | . | ?
COc1cc2nc(N(C)C)nc(N)c2cc1OC | -17% | 15% | -18% | 45µM* | 0% | 8%
O=C1c2ccccc2NC(c2cc(Br)c3c(c2)OCO3)N1Cc1ccco1 (stereo not given) | . | 12%[57 µM] | -18%[57.1 µM] | . | . | .
CCOC(=O)c1c(CN2CCN(C)CC2)oc2ccc(O)cc12 | ? | 31% | -20% | 50µM* | 30% | 0%
CC(=O)O[C@@H](C)C[N+](C)(C)C | . | . | . | 10%[21.5 µM] | . | 20%
